# Reference: the supplement of paper PMC6555819
# System: VDR:RXRa (NR concentration 270 nM, RXRa partner concentration 90 nM)
# Experiment: PBM binding z-score (relative to random genomic background probes); higher = stronger binding; sequences stand for … in GC…GCGATTGACAGCGTAGAATGAAGG
# Procedure: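 Protein-binding microarray (Agilent 4x180K custom design, double-stranded 60-nt probes: 5' GC cap, 34-nt variable region, 24-nt constant primer region; full probe sequence given). Purified or IVT nuclear receptor:RXRα heterodimers (3:1 NR:RXRα, mostly 270:90 nM) or homodimers were incubated for 1 h in PBS with 2% milk and no ligand, then detected with Alexa488 antibodies. Fluorescence from o1-orientation probes (~5 replicates averaged) was converted to z-scores against 500 random hg19 background probes. Variable regions are seed direct-repeat (DR0–DR5) sites, all their single-nucleotide variants and half-site ablations.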
row,Sequence,PBM binding z-score
1,CGAACTAGGTCAGAACAGCACAGTGAAGGATGAT,0.261
2,ATACCAAGGTGATCGTAAGGTCGTTGATACTAAC,2.74
3,TCTTGAAGATCAAAGGTTAAGAAAGCCGAAGCCT,1.64
4,TCGAGTAGGTTACCTATGGGGCATTCAGCTTTCT,-0.0814
5,ATCTCTATGTAAGACTCAGTTCAGTGAAGAACGC,0.971
6,CTCGAAAGGTCGTGCTCAGGTGCGTATACCAAAC,3.57
7,CGTCCAAGGTCAAACGTCAGTGAAGAGATGACGG,4.37
8,CAAACTAGGTCACCGGAACGTCAAAGTCCGCATG,2.48
9,TCTAGCAGGCCAGAGGGTCACTCGAGAGGTACGG,1.39
10,TCTCGGAGGACACGAAGGTCAGATCTTTCCAGAG,2.61
11,ATCGAAAGGTCGAAGGGGAGTATACCCACCCGAA,2.67
12,CCTACTGGCCCAAGGTCATTGATCAGTCAAAGCA,3.26
13,ATCTCTAGGTAAAAGTTCAGTGCATCCCGAGGAT,1.69
14,ATCTCTAGGTAAAGATAGTTCAGTTAATGCAAAT,1.21
15,ACAGACAGGTGATGAAGGTAACTCCGGCTATCAT,0.125
16,CCTACGGGGCCATTCAGAGGTCATTGATCATATG,5.2
17,ATCTCTAGGTAAGACTCAGTTCTGTGAAGAACGC,0.069
18,ATCTCTAGGTAAAGATCGTTCAGTGAATGCAAAT,0.221
19,ACTAGCAGGCCAAGTTTGGGTCATTCAAACAAAG,1.07
20,CCTACTGGGCCAAACGTCATTGATTCCAATGCTC,-0.204

row,Sequence,PBM binding z-score
1,TCATATAAGTAAAGGTGAAAGTCGAACGATATGA,0.925
2,TCTGCTAGGTCAGTGGGTCAGCTAACGAGCTGCC,1.5
3,TCTCGGAGGGCACGAAAGGTCAGAGCTCGACATC,4.66
4,CCTCGGAGGACAACAGGAGGTCAGACCTGCCAGA,1.95
5,CCTTACGGGTCAACGTTATAGCACGGGTGGTACG,3.03
6,ATCCCTAGGTAAAAGTTCAGTGAATCCCGAGGAT,0.958
7,CAGCCTAGGTCAGGGACAGTATAGGAGGAACGTT,0.484
8,CCGTCTGGGGCAAAGGTTACCATACTCAGTACGA,1.55
9,AATATTAGTTGACTTAGGGCAACCGATACGACGC,0.46
10,CCTATTAGTTGACCATAAGGGCAACCGGAGCTCG,0.682
11,TCTCGGAGGACACGAAGGTCATAGCTTTCCAGAG,4.04
12,ATCTCGAGGTAAGACTCAGTTCAGTGAAGAACGC,0.704
13,ATCTCTAGGTAAAGTTAAGTGAAAGATCGATAGA,0.476
14,CGAACTAGGTCATCCAGGAAAGTGAATACATTGA,2.24
15,CCTACTGGGCCATCCAGAGGTCATTGATCATATG,4.12
16,ATATGTAGGTTATCGGGTCAATCAGTTTGCGCAT,5.29
17,CCTCGGCGGACAACAGGAGGTCAGAGCTGCCAGA,0.818
18,ACTATTACTTGAGACGAGGGCAACCGATAGGTTG,0.736
19,AGAATGAGGTTAAGATCATGGAAACAGAATACAT,1.28
20,CCTGCTAGGTCATTGTCAGCTAATCTACAGTATG,1.66
